# Test results taken from PubChem BioAssay (NCATS).
# Several values for one entry are separate records, joined by “and”; a condition that tells them apart may be missing. Identical values can stand only once. Results filed as inconclusive are left out. Activity calls are given as the source filed them. Unless noted, calls come from the whole dose curve.
# Legend:
# [1] = Stat Signaling Pathway (AID 446; active = well fitted curve in either direction with a large enough effect, not every such curve was filed as active;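 note: ME-180 cervical cancer cells given 40 pM IL-6 alongside compound; SIE-controlled beta-lactamase reporter measured as 460/530 nm FRET emission ratio; % is set by controls: 0 for no effect and ±100 for the full control effect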)
# In short: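 Reporter line: ME-180 cervical carcinoma, SIE-beta-lactamase. Treatment: compound with 40 pM IL-6, 5 hrs, 37 C, in low-serum OPTI-MEM with 10 mM HEPES pH 7.3. Detection: 460/530 nm fluorescence.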
# [2] = biological target: Glucocorticoid receptor (Homo sapiens) (UniProt P04150); test: GR-GFP Redistribution (AID 450;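 active = compounds whose dose series gives a full or clear partial fitted curve of increased nuclear translocation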; note: potency is the fitted concentration of half-maximal effect); settings: U2OS GR-GFP nuclear translocation, laser cytometry, 2 h
# Glucocorticoid receptor (Homo sapiens), sequence (P04150 whole entry, looked up, the tested form may be a part): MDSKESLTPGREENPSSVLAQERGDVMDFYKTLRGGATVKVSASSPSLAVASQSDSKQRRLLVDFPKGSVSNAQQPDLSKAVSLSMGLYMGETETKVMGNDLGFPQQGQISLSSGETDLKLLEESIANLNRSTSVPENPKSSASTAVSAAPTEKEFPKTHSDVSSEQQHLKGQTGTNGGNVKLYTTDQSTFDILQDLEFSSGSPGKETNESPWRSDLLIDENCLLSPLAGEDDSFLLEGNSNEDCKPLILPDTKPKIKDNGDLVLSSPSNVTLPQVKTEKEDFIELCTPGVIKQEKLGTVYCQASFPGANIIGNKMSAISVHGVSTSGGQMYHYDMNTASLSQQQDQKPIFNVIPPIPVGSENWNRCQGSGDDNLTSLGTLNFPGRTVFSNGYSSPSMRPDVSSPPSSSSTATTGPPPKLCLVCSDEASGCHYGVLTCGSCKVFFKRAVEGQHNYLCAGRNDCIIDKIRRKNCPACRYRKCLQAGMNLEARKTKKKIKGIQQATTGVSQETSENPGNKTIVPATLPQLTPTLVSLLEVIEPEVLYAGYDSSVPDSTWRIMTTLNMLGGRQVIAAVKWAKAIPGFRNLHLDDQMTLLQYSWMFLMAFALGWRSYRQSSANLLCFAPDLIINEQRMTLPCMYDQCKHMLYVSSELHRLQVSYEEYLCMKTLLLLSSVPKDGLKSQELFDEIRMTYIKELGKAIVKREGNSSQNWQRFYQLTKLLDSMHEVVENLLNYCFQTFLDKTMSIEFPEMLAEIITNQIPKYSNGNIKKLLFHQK
# [3] = biological target: Glucocorticoid receptor (Homo sapiens) (UniProt P04150); test: GR-EFC Redistribution (AID 451); settings: CHO-K1 GR-EFC translocation, beta-gal luminescence, 2 h; note: potency is the fitted concentration of half-maximal effect
# In short: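 CHO-K1 cells expressing nuclear EA and GR-ED fragments of b-gal; compounds titrated up to 46 uM final, 2 h at 37 C. GR nuclear translocation read as complemented b-gal luminescence after 1 h RT detection.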
# [4] = biological target: Mitogen-activated protein kinase 10 (Mus musculus) (UniProt Q61831); test: JNK3 AlphaScreen Assay (AID 530; active = well fitted curve in either direction with a large enough effect, not every such curve was filed as active;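 note: kinase came from lysate of stimulated human HepG2 cells; signal reports phosphorylation of biotinylated GST-cJun 1-79 at Ser73 with 10 µM ATP; % is set by controls: 0 for no effect and ±100 for the full control effect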)
# In short: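 qHTS format: compounds tested as titrations against IL-1beta/TNF-alpha-activated HepG2 lysate JNK3 with biotin-GST-cJun substrate and 10 uM ATP at room temperature. Loss of anti-phospho-cJun AlphaScreen signal indicates inhibition.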
# [5] = qHTS Assay for Lipid Storage Modulators (AID 1519); settings: Drosophila S3 cells, BODIPY lipid droplet/cell ratio, laser cytometry, cells loaded with oleic acid; note: potency is the fitted concentration of half-maximal effect
# In short: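 Cells seeded at 5,000 per well were treated with compounds over a concentration series and loaded with oleic acid (400 uM, as added). Lipid droplet fluorescence (488 nm excitation, 500-530 nm channel) was read by laser-scanning cytometry and normalized to 20 uM Triacsin C.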
# [6] = biological target: Ubiquitin carboxyl-terminal hydrolase 1 (Homo sapiens) (UniProt O94782); test: Inhibitors of USP1/UAF1: Pilot qHTS (AID 504865; active = well fitted curve in the direction sought with a large enough effect; an effect the other way counts as inactive or inconclusive; note: nearly all actives have a fitted effect of over 35% in size; note: potency is the fitted concentration of half-maximal effect)
# Ubiquitin carboxyl-terminal hydrolase 1 (Homo sapiens), sequence (O94782 whole entry, looked up): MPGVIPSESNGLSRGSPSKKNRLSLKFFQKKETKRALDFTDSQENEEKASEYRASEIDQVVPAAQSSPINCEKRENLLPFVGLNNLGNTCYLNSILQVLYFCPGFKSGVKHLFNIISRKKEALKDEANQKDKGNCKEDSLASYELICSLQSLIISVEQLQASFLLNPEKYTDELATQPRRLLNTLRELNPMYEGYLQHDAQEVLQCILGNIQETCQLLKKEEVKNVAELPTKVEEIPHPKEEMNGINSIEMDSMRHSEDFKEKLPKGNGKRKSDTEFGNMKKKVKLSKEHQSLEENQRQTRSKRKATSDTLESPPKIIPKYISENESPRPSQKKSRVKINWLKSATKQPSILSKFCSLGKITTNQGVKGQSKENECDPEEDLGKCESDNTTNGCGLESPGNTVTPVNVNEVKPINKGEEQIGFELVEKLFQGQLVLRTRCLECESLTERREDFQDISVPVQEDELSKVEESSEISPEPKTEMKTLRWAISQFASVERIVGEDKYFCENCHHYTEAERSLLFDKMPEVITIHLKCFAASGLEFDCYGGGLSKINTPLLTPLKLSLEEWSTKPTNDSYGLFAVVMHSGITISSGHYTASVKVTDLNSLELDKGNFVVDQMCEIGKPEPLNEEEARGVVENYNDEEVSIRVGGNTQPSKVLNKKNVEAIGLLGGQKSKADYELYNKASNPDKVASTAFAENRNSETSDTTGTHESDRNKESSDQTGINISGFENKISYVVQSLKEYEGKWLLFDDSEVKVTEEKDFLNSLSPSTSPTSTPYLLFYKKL
# In short: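 1nM USP1/UAF1 + cpd, 15 min RT; start w/ Ub-Rho 150nM final; kinetic FL 480/540 nm, 6 reads q60 s. Buffer 50mM HEPES pH 7.8, 0.5mM EDTA, 1mM TCEP, 0.01% Tween-20, 0.1 mg/ml BSA.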
# [7] = biological target: ATP-dependent 6-phosphofructokinase (Trypanosoma brucei brucei) (UniProt O15648); test: qHTS Assay to Find Inhibitors of T. brucei phosphofructokinase: hit validation (AID 492961; active = well fitted curve in the direction sought with a large enough effect; an effect the other way counts as inactive or inconclusive;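 note: luminescence reports ADP formed as PFK phosphorylates fructose-6-phosphate with ATP; % is set by controls: 0 for no effect and ±100 for the full control effect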)
# ATP-dependent 6-phosphofructokinase (Trypanosoma brucei brucei), sequence (O15648 whole entry, looked up): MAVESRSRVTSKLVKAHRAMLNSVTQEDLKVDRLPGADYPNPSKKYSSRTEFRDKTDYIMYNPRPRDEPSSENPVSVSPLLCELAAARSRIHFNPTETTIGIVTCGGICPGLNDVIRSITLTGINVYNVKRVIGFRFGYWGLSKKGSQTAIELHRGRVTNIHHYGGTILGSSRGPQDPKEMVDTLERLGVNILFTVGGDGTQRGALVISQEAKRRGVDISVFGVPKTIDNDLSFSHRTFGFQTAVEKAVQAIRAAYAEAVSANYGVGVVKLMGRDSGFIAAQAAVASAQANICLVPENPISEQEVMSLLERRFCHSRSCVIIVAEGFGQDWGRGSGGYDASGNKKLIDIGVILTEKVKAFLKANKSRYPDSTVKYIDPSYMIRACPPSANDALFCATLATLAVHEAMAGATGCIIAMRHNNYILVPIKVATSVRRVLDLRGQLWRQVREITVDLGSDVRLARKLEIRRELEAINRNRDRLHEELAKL
# In short: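 Inhibition of parasite PFK is measured as reduced ADP formation, quantified via luciferase after ATP depletion. Assay used 0.1 mM ATP, 0.5 mM F6P, 1.25 nM enzyme, 45 min incubation.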
# [8] = biological target: Luciferin 4-monooxygenase (Photinus pyralis) (UniProt P08659); test: Biochemical firefly luciferase enzyme assay for NPC (AID 624030; active = well fitted curve in the direction sought with a large enough effect; an effect the other way counts as inactive or inconclusive;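 note: purified P. pyralis luciferase at 10 nM with luciferin and ATP substrate; 0% = DMSO and -100% = full luciferase inhibition by PTC124 control; nearly all actives have a fitted effect of over 70% in size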)
# Luciferin 4-monooxygenase (Photinus pyralis), sequence (P08659 whole entry, looked up): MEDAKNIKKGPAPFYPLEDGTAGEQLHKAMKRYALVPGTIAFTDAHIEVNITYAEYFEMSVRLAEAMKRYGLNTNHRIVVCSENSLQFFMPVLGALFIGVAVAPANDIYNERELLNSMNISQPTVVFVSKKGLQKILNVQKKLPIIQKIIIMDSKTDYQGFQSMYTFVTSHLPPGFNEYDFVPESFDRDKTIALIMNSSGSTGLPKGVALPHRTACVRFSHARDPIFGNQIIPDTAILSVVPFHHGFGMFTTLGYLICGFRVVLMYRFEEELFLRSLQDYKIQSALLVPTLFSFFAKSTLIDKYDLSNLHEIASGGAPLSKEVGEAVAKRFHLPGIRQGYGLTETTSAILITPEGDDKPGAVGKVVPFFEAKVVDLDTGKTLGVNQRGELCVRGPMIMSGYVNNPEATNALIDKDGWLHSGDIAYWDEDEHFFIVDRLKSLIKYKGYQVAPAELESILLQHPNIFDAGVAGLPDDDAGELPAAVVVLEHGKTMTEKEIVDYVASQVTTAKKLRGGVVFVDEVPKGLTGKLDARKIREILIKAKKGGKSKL
# In short: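 Purified P. pyralis luciferase at 10 nM in 50 mM Tris Acetate (final), luminescence read within 5 minutes of enzyme addition to compounds. Activity normalised to PTC124 versus DMSO; concentration-response curves classed by r2, magnitude and activity.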
# [9] = qHTS profiling for inhibitors of Plasmodium falciparum proliferation (AID 504749; active = well fitted curve in the direction sought with a large enough effect; an effect the other way counts as inactive or inconclusive;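 note: 0% = DMSO vehicle and full inhibition = artemisinin control; nearly all actives have a fitted effect of over 60% in size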); settings: P. falciparum in erythrocytes, SYBR Green DNA, 72 h, at 28.7 µM (top of the series)
# In short: (§1)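 Readout was DNA-dye fluorescence from lysed cultures, ex 485/em 535 nm. Parasitized red cells had grown 72 h with compound; data scaled between 0.29 uM artemisinin and DMSO wells and corrected using vehicle-only plates.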
# C2A = test: as above; settings: P. falciparum in erythrocytes, SYBR Green DNA, 72 h; series mostly up to 28.7 µM
# In short: as §1
# CP192 = test: as above; settings: P. falciparum in erythrocytes, SYBR Green DNA, 72 h; series mostly up to 28.7 µM
# In short: as §1
# CP211 = test: as above; settings: P. falciparum in erythrocytes, SYBR Green DNA, 72 h; series mostly up to 28.7 µM
# In short: as §1
# CP266 = test: as above; settings: P. falciparum in erythrocytes, SYBR Green DNA, 72 h; series mostly up to 12.8 µM
# In short: as §1
# CP315 = test: as above; settings: P. falciparum in erythrocytes, SYBR Green DNA, 72 h; series mostly up to 28.7 µM
# In short: as §1
# CP329 = test: as above; settings: P. falciparum in erythrocytes, SYBR Green DNA, 72 h; series mostly up to 28.7 µM
# In short: as §1
# FAB9 = test: as above; settings: P. falciparum in erythrocytes, SYBR Green DNA, 72 h; series mostly up to 28.7 µM
# In short: as §1
# [10] = biological target: Cytochrome P450 1A2 (Homo sapiens) (UniProt P05177); test: p450-cyp1a2 (AID 410); note: potency is the fitted concentration of half-maximal effect;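 for activity change, negative = inhibition: -100% = full effect of reference inhibitor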
# Cytochrome P450 1A2 (Homo sapiens), sequence (P05177 whole entry, looked up): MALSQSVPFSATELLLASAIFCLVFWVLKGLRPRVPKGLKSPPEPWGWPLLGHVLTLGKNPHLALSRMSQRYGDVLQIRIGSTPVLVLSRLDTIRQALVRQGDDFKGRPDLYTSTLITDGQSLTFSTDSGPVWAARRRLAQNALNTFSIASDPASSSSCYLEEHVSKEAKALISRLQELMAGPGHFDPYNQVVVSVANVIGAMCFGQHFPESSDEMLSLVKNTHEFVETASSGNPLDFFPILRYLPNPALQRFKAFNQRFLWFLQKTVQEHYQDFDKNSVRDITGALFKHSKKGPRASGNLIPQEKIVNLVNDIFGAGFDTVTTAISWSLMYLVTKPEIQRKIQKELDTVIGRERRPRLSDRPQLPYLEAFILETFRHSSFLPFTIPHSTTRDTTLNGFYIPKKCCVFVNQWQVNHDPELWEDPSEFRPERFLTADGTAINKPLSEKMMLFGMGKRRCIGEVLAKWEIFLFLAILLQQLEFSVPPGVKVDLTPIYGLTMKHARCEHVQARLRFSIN
# In short: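 Human CYP1A2 (20nM) demethylated Luciferin-ME at its Km (100uM) in 100mM KPO4. After 10 min compound preincubation, NADPH regeneration ran the reaction 60 min at room temperature. Luciferin was read by luminescence, normalized to 57 uM furafylline.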
# [11] = NFAT Signaling Pathway (AID 444; active = well fitted curve in either direction with a large enough effect, not every such curve was filed as active;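 note: carbachol stimulus at about its EC50 of 1 µM final; % is set by controls: 0 for no effect and ±100 for the full control effect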); settings: Jurkat NFAT-bla M1, carbachol, beta-lactamase ratio, 5 h; at 17.2 µM (top of the series)
# In short: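 Jurkat cells with NFAT-driven β-lactamase reporter and co-expressed M1 receptor, stimulated with carbachol (final 1 uM, ~EC50), compound titration, 5 h at 37 °C. CCF4 loaded 1 h at RT; 460/530 nm ratio gave %activity and AC50.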
# [12] = biological target: 3',5'-cyclic-AMP phosphodiesterase 4B (Homo sapiens) (UniProt Q07343); test: qHTS Assay for Inhibitors of PDE-IV (AID 607; active = well fitted activation curve with a large enough effect in the main read-out, with a control signal flat, not every such curve was filed as active; note: % of control where 0% means no effect)
# 3',5'-cyclic-AMP phosphodiesterase 4B (Homo sapiens), sequence (Q07343 whole entry, looked up): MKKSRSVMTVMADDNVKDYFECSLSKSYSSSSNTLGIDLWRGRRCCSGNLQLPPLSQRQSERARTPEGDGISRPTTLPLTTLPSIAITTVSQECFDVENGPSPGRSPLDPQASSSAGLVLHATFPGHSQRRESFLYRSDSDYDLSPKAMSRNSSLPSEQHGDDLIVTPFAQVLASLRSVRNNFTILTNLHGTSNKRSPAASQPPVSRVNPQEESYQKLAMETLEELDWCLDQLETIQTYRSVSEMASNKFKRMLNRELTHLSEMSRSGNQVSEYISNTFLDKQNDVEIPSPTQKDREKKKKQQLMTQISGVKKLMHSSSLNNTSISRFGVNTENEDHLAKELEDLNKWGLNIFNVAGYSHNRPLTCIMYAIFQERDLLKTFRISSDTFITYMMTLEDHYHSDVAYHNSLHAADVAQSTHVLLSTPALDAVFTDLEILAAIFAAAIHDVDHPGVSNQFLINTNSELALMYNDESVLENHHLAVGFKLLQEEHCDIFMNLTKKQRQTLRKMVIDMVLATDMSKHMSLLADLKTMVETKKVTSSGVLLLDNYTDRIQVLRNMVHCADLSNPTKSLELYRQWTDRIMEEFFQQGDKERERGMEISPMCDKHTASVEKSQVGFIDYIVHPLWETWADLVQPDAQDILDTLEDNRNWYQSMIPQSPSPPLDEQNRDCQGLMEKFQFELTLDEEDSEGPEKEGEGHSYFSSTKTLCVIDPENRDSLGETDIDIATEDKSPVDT
# In short: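 Cell-based read-out of cAMP via a modified cyclic nucleotide-gated channel and membrane potential dye (535/590 nm) in HEK293 cells expressing PDE4 endogenously. Compounds tested up to 22.9 uM final; 100 uM RO 20-1724 reference.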
# [13] = AP1 Signaling Pathway (AID 357; active = well fitted curve in either direction with a large enough effect, not every such curve was filed as active)
# In short: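 Cells are seeded overnight, exposed to compound titrations and an EC50 level of EGF for 5 hours at 37 °C, then loaded with CCF4 dye for 2.5 hours. Beta-lactamase activity under the AP-1 element is read as a blue/green ratio.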
# [14] = measured here: cell count channel max response
# [15] = measured here: lipid channel max response
structure (smiles),measurement,setting,value
C[C@@]12CC[C@H]3[C@@H](CC[C@]4(O)C[C@H](O)CC[C@@]34C=O)[C@]1(O)CC[C@@H]2C1=CC(=O)OC1,outcome,[1],inactive
same,Potency,[2],> 20.6 µM (inactive)
same,Potency,[3],> 20.6 µM (inactive)
same,outcome,[4],inactive
same,"activity change, negative = inhibition",[5]; at 25.7 µM (top of the series),-0.542% (inactive)
same,max response,[5]; [14],6.59%
same,max response,[5]; [15],6.37%
same,Potency,[6],inactive
ClC1=C(Cl)C2(Cl)C3C4CC(C5OC45)C3C1(Cl)C2(Cl)Cl (stereo unspecified),outcome,[4],inactive
same,"activity change, negative = inhibition",[5]; at 57.5 µM (top of the series),3.37% (inactive)
same,max response,[5]; [14],8.98%
same,max response,[5]; [15],15.6%
same,Potency,[7],inactive
same,Potency,[8],inactive
same,"activity, negative = inhibition",[9]; parasite line A,-12.8% (inactive)
same,"activity, negative = inhibition",[9]; parasite line B,-9.6% (inactive)
same,Potency,C2A,inactive
same,Potency,CP192,inactive
same,Potency,CP211,inactive
same,Potency,CP266,inactive
same,Potency,CP315,inactive
same,Potency,CP329,inactive
same,Potency,FAB9,inactive
CCc1cccc(CC)c1N(COC)C(=O)CCl,"activity change, negative = inhibition",[5]; at 57.5 µM (top of the series),1.98% (inactive)
same,max response,[5]; [14],-0.808%
same,max response,[5]; [15],0.291%
same,Potency,[6],inactive
COP(=S)(OC)Oc1ccc([N+](=O)[O-])cc1,outcome,[4],inactive
same,Potency,[5],22.4 µM (active)
same,max response,[5]; [14],19.5%
same,max response,[5]; [15],-54.1%
C[C@@]12CC[C@H](O)C[C@@H]1CC[C@H]1[C@H]2CC[C@@]2(C)[C@@H](C3=CC(=O)OC3)CC[C@]12O,Potency,[10],inactive
same,"activity change, negative = inhibition",[11],-74.9% (active)
same,outcome,[1],inactive
same,Potency,[2],> 20.6 µM (inactive)
same,Potency,[3],> 20.6 µM (inactive)
same,outcome,[4],inactive
same,"activity change, negative = inhibition",[5]; at 25.7 µM (top of the series),-3.39% (inactive)
same,max response,[5]; [14],-2.15%
same,max response,[5]; [15],-7.35%
same,Potency,[6],inactive
COC(=O)NC(=S)Nc1ccccc1NC(=S)NC(=O)OC,outcome,[4],inactive
same,"activity change, negative = inhibition",[5]; at 57.5 µM (top of the series),3.23% (inactive)
same,max response,[5]; [14],8.02%
same,max response,[5]; [15],10.3%
CC(=O)O[C@H]1C[C@@H](O[C@@H]2[C@H](C)O[C@H](O[C@@H]3[C@H](C)O[C@H](O[C@@H]4CC[C@@]5(C)[C@@H](CC[C@]6(C)[C@]5(C)C[C@H](O)[C@]5(C)[C@@H](C7=CC(=O)OC7)CC[C@@]56O)C4)C[C@@H]3O)C[C@@H]2O)O[C@@H](C)[C@H]1O[C@H]1O[C@@H](CO)[C@@H](O)[C@@H](O)[C@@H]1O,Potency,[10],inactive
same,Potency,[2],> 20.6 µM (inactive)
same,outcome,[4],inactive
same,"activity change, negative = inhibition",[5]; at 25.7 µM (top of the series),-1.77% (inactive)
same,max response,[5]; [14],-6.91%
same,max response,[5]; [15],-8.38%
same,Potency,[6],inactive
COc1cc2c(cc1O)C[C@H]1c3c(cc(O)c(OC)c3-2)CCN1C,Potency,[10],2.51 µM (active)
same,"activity change, negative = inhibition",[11],-8.08% (inactive)
same,Potency,[2],> 20.6 µM (inactive) and > 46 µM (inactive)
same,Potency,[3],> 20.6 µM (inactive) and > 46 µM (inactive)
same,outcome,[4],inactive
same,Potency,[12],inactive
same,"activity change, negative = inhibition",[5]; at 25.7 µM (top of the series),0.193% (inactive)
same,max response,[5]; [14],3.24%
same,max response,[5]; [15],4.01%
ClC(Cl)=C(c1ccc(Cl)cc1)c1ccc(Cl)cc1,"activity change, negative = inhibition",[5]; at 57.5 µM (top of the series),9.37% (inactive)
same,max response,[5]; [14],14.6%
same,max response,[5]; [15],26.1%
same,Potency,[6],inactive
CN1C[C@H](CO)C=C2c3cccc4[nH]cc(c34)C[C@@H]21,outcome,[13],inactive
same,outcome,[1],inactive
same,Potency,[2],> 20.6 µM (inactive)
same,Potency,[3],> 20.6 µM (inactive)
same,outcome,[4],inactive
same,Potency,[12],inactive
same,"activity change, negative = inhibition",[5]; at 25.7 µM (top of the series),0.712% (inactive)
same,max response,[5]; [14],-6.66%
same,max response,[5]; [15],-5.9%
same,Potency,[6],31.6 µM (active)
c1ccc2c(c1)[nH]c1cnccc12,outcome,[13],inactive
same,"activity change, negative = inhibition",[11],25.7% (inactive)
same,outcome,[1],inactive
same,"activity change, negative = inhibition",[5]; at 57.5 µM (top of the series),0.155% (inactive)
same,max response,[5]; [14],-9.28%
same,max response,[5]; [15],-6.47%
